This is part of a sample that, as a whole, favours compounds with a hit. Of some 83,000 tested, about 20% had one in any assay.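 Treatment: one concentration, 48 hours, 96-well format. Scoring: percent growth, with anything below 10 considered active.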 Unmarked numbers belong to inactive results. The source made the active and inactive calls.
tested on: HL-60(TB) leukemia; experiment: NCI-60 one-dose screen, 48 h (100 = growth as untreated, 0 = no growth, -100 = all killed); conditions: 10 µM unless noted

In order of falling growth:
1. Cc1ccc(O)c(N)c1  115%
2. CCN1CC(CCN2CCOCC2)C(C(c2ccccc2)c2ccccc2)C1=O (stereo not given)  113%
3. CCOC1Oc2ccccc2C(=O)/C1=N/c1nccs1 (stereo not given)  106%
4. O=COCCCc1ccccc1  106%
5. COc1ccc(/C=N/NC(=O)Cn2nnc3ccccc32)cc1  105%
6. CCOC(=O)CCCC(=O)OCC  102%
7. CCS(=O)(=O)c1ncnc2nc[nH]c12  101%
8. CCNCc1ccccc1  101%
9. O=[N+]([O-])c1ccccc1CN1CCCCC1  101%
10. CCOc1ccc(N2C(=O)CCSC2=S)cc1  99.7%
11. NS(=O)(=O)c1ccc(CCN2C(=O)/C(=C\c3ccc(Cl)cc3)C=C2c2ccc3ccccc3c2)cc1  99.5%
12. CC(=O)Nc1cscc1NC(C)=O  96.7%
13. COc1cc(C(=O)Nc2ccc(N(C)C)cc2)cc(OC)c1OC  95.8%
14. O=C(Nc1cccc(NC(=O)C2CCCCC2)c1)c1ccccn1  95.4%
15. C[C@@H](C(=O)O)c1ccc2c3cc(Cl)ccc3n(Cc3cc(=O)oc4ccc(Cl)cc34)c2c1  89.9%
16. COc1ccc2c(c1)CC[C@@H]1[C@@H]2CC[C@]2(C)C3C(=CC(COC(C)=O)C4C(=O)N(c5ccc(Cl)cc5)C(=O)C43)C[C@@H]12 (stereo not given in full)  88.4%
17. COc1ccc(Cn2cc(C(=O)N=Nc3c(O)[nH]c4ccc(Br)cc34)nn2)cc1  85.2%
18. CN(Cc1ccccc1)Cc1ccc([N+](=O)[O-])cc1I  85%
19. CC(=O)NCCSC(=O)C(=O)SCCNC(C)=O  83.6%
20. COc1ccc(-c2nc3c(N)c(CO)cnc3s2)cc1  80.5%
21. CCC(CC)(N(CC(=O)O)CC(=O)O)C(CC)(CC)N(CC(=O)O)CC(=O)O  79.1%
22. C=C(C)[C@@H]1CC[C@]2(/C=N/Nc3ccncc3)CC[C@]3(C)[C@H](CC[C@@H]4[C@@]5(C)CCCNC(C)(C)[C@@H]5CC[C@]43C)[C@@H]12  58.5%
23. Nc1ccc(-c2cc3c(Nc4ccc(Oc5cccc(C(F)(F)F)c5)c(Cl)c4)ncnc3s2)cc1  54.9%
24. COc1cc(/C=C/C(=O)/C=C/c2ccc(-n3ccnc3C)cc2)ccc1O  49.5%
25. CCC(=O)Nc1cc2c(cc1Cl)-c1ccccc1C2  39.4%
26. Cc1ccc(-n2nnc(C3=NCCc4c3[nH]c3ccc(Cl)cc43)c2C)cc1  39.4%
27. COc1cc2c(c(OC)c1OC)CCC(c1cccc(C(=O)Nc3ccc([N+](=O)[O-])cc3)c1)O2 (stereo not given)  38.8%
28. CCCCCCCCCCCCCCCCS(=O)(=O)Nc1cc(C(=O)NN)cc(C(=O)NN)c1  35.8%
29. Cc1ccc2c(c1)C(=O)c1c-2c(OCCCN(C)C)nc2ccccc12  35%
30. Cc1cc(=O)oc2cc(Oc3nc(Br)cn4c(Br)cnc34)ccc12  30.8%
31. COc1cc(/C=C/c2nc(Nc3ccc(S(=O)(=O)Nc4cc(C)on4)cc3)c3ccccc3n2)ccc1O  27.4%
32. COc1ccc(Nc2c3ccccc3nc3ccccc23)cc1  12.8%

With `CCOC(=O)c1cc(C(=O)c2cc(OC)c(OC)c(OC)c2)n2nc(C)ccc12` the growth was -24.2% (active).
`CCCC1Cc2cc(-n3nc(C)c4c3CC(C)(C)CC4=O)cc(NC3CCC(O)CC3)c2C(=O)N1` (stereo not given) was tested, and the growth was -8.17% (active).
For `O=C1NCCS(=O)(=O)/C1=C\C=C\c1cccc(C(F)(F)F)c1`, the growth was 1.71% (active).
In the case of `O=Nc1c(-c2c(O)[nH]c3cc(Br)ccc23)[nH]c2ccccc12`, the growth is reported as -51.3% (active).
With `CCCCCCCCn1ccc2cc(NC(=O)Cn3cc(CN4CCCCCC4)nn3)ccc21` the growth was -43.1% (active).
For `CC1OC2CC(=O)OC2C2=C1C(=O)c1c(O)c3c(c(O)c1C2=O)C1CC(O)C3(O)C(C)O1` (stereo not given), the growth was -26.7% (active).
`COc1cc(/C=C/C(=O)c2ccc(Nc3nc(NCCO)nc(N4CCOCC4)n3)cc2)cc(OC)c1OC` was tested, and the growth was -28.6% (active).
In the case of `O=C(Nc1ccccc1O)c1ccc(NS(=O)(=O)c2cccc3cccnc23)cc1`, the growth is reported as -12.2% (active).

Reference: PubChem BioAssay (NCI)
